# From ChEMBL document CHEMBL1961873, “Compounds: GSK PKIS; Assays: Nanosyn kinase panel” (2012)
# How the values were obtained:
# [1] = target: MAP/microtubule affinity-regulating kinase 3 (Homo sapiens) (UniProt P27448); settings: at 1 µM;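 note: reported values are averaged percent inhibition of MARK3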
# [2] = target: T1, MAP/microtubule affinity-regulating kinase 4 (Homo sapiens) (UniProt Q96L34); settings: at 0.1 µM
# T1 sequence (whole entry): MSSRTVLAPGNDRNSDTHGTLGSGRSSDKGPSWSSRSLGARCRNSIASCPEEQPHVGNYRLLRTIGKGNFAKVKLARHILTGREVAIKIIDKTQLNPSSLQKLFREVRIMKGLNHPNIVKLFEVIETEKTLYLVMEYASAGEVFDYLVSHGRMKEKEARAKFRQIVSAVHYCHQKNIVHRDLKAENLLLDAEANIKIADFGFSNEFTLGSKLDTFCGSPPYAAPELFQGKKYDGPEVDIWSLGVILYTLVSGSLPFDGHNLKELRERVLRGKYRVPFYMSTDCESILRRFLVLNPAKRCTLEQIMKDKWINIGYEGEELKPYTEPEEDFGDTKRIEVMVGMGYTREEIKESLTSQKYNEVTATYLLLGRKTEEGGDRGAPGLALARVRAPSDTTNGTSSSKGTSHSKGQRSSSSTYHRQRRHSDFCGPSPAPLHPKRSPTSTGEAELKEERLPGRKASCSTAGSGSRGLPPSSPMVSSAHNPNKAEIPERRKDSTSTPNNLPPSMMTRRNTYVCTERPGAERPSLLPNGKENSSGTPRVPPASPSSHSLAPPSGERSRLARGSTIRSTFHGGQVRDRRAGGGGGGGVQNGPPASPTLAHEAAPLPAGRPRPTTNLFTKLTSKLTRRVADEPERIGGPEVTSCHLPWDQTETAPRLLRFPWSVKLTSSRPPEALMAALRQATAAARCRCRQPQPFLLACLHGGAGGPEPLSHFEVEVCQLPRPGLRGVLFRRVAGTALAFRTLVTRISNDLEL
# [3] = target: T1, MAP/microtubule affinity-regulating kinase 4 (Homo sapiens); settings: at 1 µM
# [4] = target: Maternal embryonic leucine zipper kinase (Homo sapiens) (UniProt Q14680); settings: at 0.1 µM
# Chain of Maternal embryonic leucine zipper kinase (Homo sapiens) (Q14680 whole entry, looked up): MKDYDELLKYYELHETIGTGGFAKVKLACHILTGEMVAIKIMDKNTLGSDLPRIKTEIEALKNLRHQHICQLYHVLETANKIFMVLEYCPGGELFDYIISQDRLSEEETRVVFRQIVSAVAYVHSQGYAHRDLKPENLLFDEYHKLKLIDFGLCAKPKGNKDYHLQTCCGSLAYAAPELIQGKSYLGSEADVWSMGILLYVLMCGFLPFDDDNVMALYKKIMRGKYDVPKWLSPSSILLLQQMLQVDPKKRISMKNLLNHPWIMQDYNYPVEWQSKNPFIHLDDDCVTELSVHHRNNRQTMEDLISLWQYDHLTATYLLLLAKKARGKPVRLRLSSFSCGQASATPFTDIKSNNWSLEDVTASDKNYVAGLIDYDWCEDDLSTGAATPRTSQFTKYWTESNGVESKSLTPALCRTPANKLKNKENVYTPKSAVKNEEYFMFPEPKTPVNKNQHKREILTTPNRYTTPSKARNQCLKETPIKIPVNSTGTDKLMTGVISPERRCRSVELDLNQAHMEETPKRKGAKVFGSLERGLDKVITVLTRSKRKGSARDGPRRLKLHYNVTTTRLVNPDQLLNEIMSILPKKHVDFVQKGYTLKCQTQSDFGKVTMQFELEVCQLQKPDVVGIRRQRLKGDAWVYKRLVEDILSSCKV
# [5] = target: Maternal embryonic leucine zipper kinase (Homo sapiens) (UniProt Q14680); settings: at 1 µM
# [6] = target: MAP kinase-interacting serine/threonine-protein kinase 1 (Homo sapiens) (UniProt Q9BUB5); settings: at 0.1 µM
# Chain of MAP kinase-interacting serine/threonine-protein kinase 1 (Homo sapiens) (Q9BUB5 whole entry, looked up): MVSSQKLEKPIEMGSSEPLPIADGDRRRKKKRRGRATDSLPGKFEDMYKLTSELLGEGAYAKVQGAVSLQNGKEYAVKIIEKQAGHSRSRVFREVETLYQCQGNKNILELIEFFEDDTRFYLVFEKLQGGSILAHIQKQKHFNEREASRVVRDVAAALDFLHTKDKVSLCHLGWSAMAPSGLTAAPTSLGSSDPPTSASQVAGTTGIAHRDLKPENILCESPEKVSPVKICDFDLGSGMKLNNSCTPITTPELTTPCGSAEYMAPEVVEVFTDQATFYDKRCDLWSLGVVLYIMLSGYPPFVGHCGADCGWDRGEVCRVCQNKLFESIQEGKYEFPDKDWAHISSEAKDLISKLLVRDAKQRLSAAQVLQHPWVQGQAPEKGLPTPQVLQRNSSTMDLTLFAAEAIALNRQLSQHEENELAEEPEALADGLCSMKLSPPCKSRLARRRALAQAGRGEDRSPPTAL
# [7] = target: MAP kinase-interacting serine/threonine-protein kinase 1 (Homo sapiens) (UniProt Q9BUB5); settings: at 1 µM
# [8] = target: MAP kinase-interacting serine/threonine-protein kinase 2 (Homo sapiens) (UniProt Q9HBH9); settings: at 0.1 µM
# Chain of MAP kinase-interacting serine/threonine-protein kinase 2 (Homo sapiens) (Q9HBH9 whole entry, looked up): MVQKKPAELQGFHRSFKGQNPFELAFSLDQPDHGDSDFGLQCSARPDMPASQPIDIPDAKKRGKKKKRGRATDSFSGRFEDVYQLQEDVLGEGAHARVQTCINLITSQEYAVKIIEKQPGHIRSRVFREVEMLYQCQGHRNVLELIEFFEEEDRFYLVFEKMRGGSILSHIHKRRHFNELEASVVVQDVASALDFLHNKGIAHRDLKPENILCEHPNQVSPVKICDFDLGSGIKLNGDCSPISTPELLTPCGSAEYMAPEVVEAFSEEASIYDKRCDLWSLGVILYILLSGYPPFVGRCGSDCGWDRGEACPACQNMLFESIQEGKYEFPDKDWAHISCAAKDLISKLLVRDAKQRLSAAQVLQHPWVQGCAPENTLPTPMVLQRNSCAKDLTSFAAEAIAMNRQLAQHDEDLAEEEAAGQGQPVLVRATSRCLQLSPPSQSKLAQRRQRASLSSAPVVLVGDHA
# [9] = target: MAP kinase-interacting serine/threonine-protein kinase 2 (Homo sapiens) (UniProt Q9HBH9); settings: at 1 µM
# [10] = target: Serine/threonine-protein kinase MARK2 (Homo sapiens) (UniProt Q7KZI7); settings: at 0.1 µM;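 note: mean percent inhibition of PAR-1Balpha kinase activity, reported from the GSK PKIS screen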
# Chain of Serine/threonine-protein kinase MARK2 (Homo sapiens) (Q7KZI7 whole entry): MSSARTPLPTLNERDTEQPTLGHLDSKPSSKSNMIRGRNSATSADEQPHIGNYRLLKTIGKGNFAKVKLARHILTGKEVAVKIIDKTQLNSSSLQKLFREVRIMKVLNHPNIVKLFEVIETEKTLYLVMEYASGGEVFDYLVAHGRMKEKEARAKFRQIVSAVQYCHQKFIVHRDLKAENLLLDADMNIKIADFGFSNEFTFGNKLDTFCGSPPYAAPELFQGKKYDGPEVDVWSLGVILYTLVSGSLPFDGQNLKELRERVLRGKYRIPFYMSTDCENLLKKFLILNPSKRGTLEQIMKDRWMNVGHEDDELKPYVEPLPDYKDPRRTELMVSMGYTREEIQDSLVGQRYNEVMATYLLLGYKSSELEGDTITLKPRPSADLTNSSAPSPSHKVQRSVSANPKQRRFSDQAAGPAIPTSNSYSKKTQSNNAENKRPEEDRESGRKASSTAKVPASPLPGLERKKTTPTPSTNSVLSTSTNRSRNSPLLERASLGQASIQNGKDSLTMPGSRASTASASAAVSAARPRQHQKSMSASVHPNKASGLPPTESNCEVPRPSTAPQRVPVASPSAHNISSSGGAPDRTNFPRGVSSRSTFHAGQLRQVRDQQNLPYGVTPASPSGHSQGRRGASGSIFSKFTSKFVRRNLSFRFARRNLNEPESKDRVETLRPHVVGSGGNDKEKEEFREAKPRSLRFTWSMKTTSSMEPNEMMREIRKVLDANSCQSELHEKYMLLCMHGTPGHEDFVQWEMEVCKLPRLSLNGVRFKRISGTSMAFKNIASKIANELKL
# Chain of MAP/microtubule affinity-regulating kinase 3 (Homo sapiens) (P27448 whole entry, looked up): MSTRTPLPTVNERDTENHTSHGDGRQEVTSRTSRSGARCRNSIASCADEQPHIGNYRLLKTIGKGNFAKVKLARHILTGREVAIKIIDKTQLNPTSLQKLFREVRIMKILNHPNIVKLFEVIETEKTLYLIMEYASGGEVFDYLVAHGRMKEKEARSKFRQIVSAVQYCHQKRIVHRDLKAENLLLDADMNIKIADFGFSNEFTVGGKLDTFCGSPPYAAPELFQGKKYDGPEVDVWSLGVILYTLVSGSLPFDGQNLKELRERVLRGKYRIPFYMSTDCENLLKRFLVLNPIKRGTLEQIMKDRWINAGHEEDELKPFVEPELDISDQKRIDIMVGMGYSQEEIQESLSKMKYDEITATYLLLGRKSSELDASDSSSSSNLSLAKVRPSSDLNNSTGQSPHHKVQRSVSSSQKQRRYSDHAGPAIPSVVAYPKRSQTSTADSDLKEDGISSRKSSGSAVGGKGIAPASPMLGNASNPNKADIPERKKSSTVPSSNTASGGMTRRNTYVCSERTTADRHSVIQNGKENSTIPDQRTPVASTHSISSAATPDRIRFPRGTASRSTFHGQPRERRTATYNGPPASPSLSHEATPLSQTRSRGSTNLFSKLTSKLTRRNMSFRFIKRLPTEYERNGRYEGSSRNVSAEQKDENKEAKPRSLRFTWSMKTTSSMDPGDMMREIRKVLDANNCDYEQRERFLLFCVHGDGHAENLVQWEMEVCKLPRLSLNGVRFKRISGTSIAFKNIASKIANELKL
Compound,inhibition [1] [%],inhibition [2] [%],inhibition [3] [%],inhibition [4] [%],inhibition [5] [%],inhibition [6] [%],inhibition [7] [%],inhibition [8] [%],inhibition [9] [%],inhibition [10] [%]
CN(C)c1ccc2c(c1)/C(=C/Nc1ccc(S(N)(=O)=O)cc1)C(=O)N2,32.7,6.9,32.5,3.82,20.4,1.64,9.3,1.66,3.67,3.86
C#Cc1cccc(Nc2ncnc3ccc(OCCCCNCCS(C)(=O)=O)cc23)c1,6.08,2.28,3.56,3.6,8.09,9.11,46.7,4.73,31.8,1.67
COc1ccc2cc(-c3c(-c4ccncc4)nc(-c4ccc(S(C)(=O)=O)cc4C)n3C)ccc2c1,2.48,2.52,1.32,6.13,9.41,2.6,6.69,1.75,3.34,0.73
O=C(Nc1n[nH]c2cc(-c3cc(F)ccc3F)ccc12)C1CC1,-0.14,2.5,5.44,2.11,5.13,3.39,12.6,1.25,2.16,-1.51
CN(c1ccc(NC(=O)Nc2c(Cl)cccc2Cl)cc1)c1ccnc(Nc2cccc(CS(C)(=O)=O)c2)n1,13.3,2.82,12.8,3.73,3.32,10.2,27.9,20.4,45.6,-0.82
Fc1ccc(-c2ncn(C3CCNCC3)c2-c2ccnc(Oc3ccc4c(c3)OCO4)n2)cc1,5.12,2.61,3.33,6.04,6.41,4.52,7.62,1.84,6.88,0.67
NC(=O)c1cc(-c2ccc(F)cc2)cc(-c2ccncc2)c1N,-2.7,1.2,2.29,2.86,4.94,3.36,12.1,1.44,3.34,0.15
CCS(=O)(=O)c1ccc(OC)c(Nc2ncc(-c3cccc(-c4ccccc4F)c3)o2)c1,7.39,1.24,1.22,1.52,3.29,1.34,4.69,0.34,3.99,-5.23
COc1cccc(/C=N/Nc2ncnc3c2cnn3-c2cccc(OC)c2)c1,0.87,0.94,0.58,3.83,9.57,2.02,4.36,-0.25,2.4,-5.9
CCc1cccc(CC)c1/C=C/c1cncc(C(=O)NC)c1,0.43,0.15,1.03,1.61,3.83,1.04,3.27,0.49,1.79,-0.01
Cc1nnc(-c2ccc(C)c(-c3ccc(C(=O)NCc4ccc(Cl)cc4)cc3)c2)o1,-1.1,2.02,1.96,4.87,5.52,2.03,6.45,0.86,1.57,1.6
c1ccc(-c2n[nH]cc2-c2ccnc(-c3ccc(OCCN4CCOCC4)cc3)c2)nc1,5.45,4.57,5.04,-1.03,3.77,4.82,2.74,3.62,2.02,4.23
CS(=O)(=O)CCNCc1ccc(-c2ccc3ncnc(Nc4ccc(OCc5ccccc5)c(Br)c4)c3c2)o1,-0.13,2.98,2.37,5.3,5.37,2.72,6.16,2.36,7.73,0.23
COc1cc2ncn(-c3cc(OCc4cccs4)c(C(N)=O)s3)c2cc1OC,20.3,2.12,9.4,2.35,4.91,3.56,14.7,3.17,13,1.68
CN1CCN(CCCNc2nc3ccc(Oc4ccc(NC(=O)Nc5cc(C(F)(F)F)ccc5F)cc4)cc3[nH]2)CC1,0.11,1.5,2.34,0.4,-0.26,2.77,15.5,0.67,9.51,-0.44
Clc1ccc(CNc2nccc(-c3cnn4ncccc34)n2)cc1,2.59,-0.78,-0.74,-0.99,16.4,1.08,6.48,1.92,10.7,-0.61
CCc1nccc2c1nc(-c1nonc1N)n2CC,-0.48,0.74,0.5,-0.92,0.69,-0.04,2.83,-0.46,4.5,0.35
